# According to PubChem BioAssay (NCI):
# Compounds without any hit were thinned out: in the full panel of roughly 79,000, 15% have a hit. A number with no mark means an inactive call. Activity calls are given as the source filed them. Cut-off read from the data, not from the text of the source: active = growth inhibition above about 70%; inactive = the rest.
# Key:
# [1] = NCI Yeast Anticancer Drug Screen. Data for the rad52 strain (AID 147);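 note: 0% = growth of vehicle-treated control cultures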; settings: S. cerevisiae rad52 mutant growth inhibition, hits give high values
# Outline: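 Yeast strain carrying a DNA damage repair alteration was exposed to test compounds. Growth inhibition was measured relative to vehicle-treated controls.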
# [2] = NCI Yeast Anticancer Drug Screen. Data for the wt1 strain (AID 149);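 note: 0% = growth of vehicle-treated wt1 cultures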; settings: S. cerevisiae wt1 strain (SPY 50644) growth inhibition, hits give high values
# Outline: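 Growth inhibition read against vehicle controls after compound exposure of the wt1 yeast strain.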
# [3] = NCI Yeast Anticancer Drug Screen. Data for the rad50EPP+ strain (AID 151);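 note: 0% = growth of vehicle-treated control cultures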; settings: S. cerevisiae rad50 mutant strain, hits give high values
# Outline: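 Yeast strain carrying rad50 alteration (rad50EPP+) exposed to compounds; growth inhibition measured relative to vehicle-treated controls.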
# [4] = NCI Yeast Anticancer Drug Screen. Data for the mgt1 strain (AID 153); settings: S. cerevisiae mgt1 mutant growth inhibition, hits give high values
# Outline: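 Yeast mgt1 strain (DNA repair/cell-cycle alteration panel) exposed to compounds; growth inhibition measured relative to vehicle-treated controls.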
# [5] = NCI Yeast Anticancer Drug Screen. Data for the rad50 strain (AID 155);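 note: 0% = growth of vehicle-only cultures of the same strain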; settings: S. cerevisiae rad50 strain growth inhibition, hits give high values
# Outline: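 Readout: growth inhibition relative to vehicle-treated cultures. Compound exposure was carried out in a genetically defined yeast strain deficient in DNA damage repair.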
# [6] = NCI Yeast Anticancer Drug Screen. Data for the mec2-1 strain (AID 157); settings: S. cerevisiae mec2-1 strain, hits give high values
# Outline: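 mec2-1 yeast strain, carrying an alteration in DNA damage repair or cell cycle control, was exposed to compounds; growth inhibition was measured relative to vehicle-treated controls.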
# [7] = NCI Yeast Anticancer Drug Screen. Data for the rad14 strain (AID 159);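 note: 0% = growth of vehicle-treated control cultures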; settings: S. cerevisiae rad14 strain growth inhibition, hits give high values
# Outline: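 Growth inhibition vs vehicle controls; genetically altered yeast strain (DNA damage repair defect) treated with test compounds.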
# [8] = NCI Yeast Anticancer Drug Screen. Data for the sgs1 mgt1 strain (AID 161);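 note: 0% = growth of cultures given vehicle only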; settings: S. cerevisiae sgs1 mgt1 strain, hits give high values
# Outline: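 Yeast cells carrying a defined DNA-repair defect were exposed to test compounds. Growth inhibition was measured relative to vehicle-treated controls.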
# [9] = NCI Yeast Anticancer Drug Screen. Data for the CLN2oe strain (AID 163);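 note: 0% = growth of vehicle-only control cultures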; settings: S. cerevisiae CLN2oe strain, hits give high values
# Outline: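 Yeast cells carrying a defined cell-cycle control alteration were exposed to test compounds. Growth inhibition was scored against vehicle-treated control cultures.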
# [10] = NCI Yeast Anticancer Drug Screen. Data for the cln2 rad14 strain (AID 165);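 note: 0% = growth equal to vehicle treated cultures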; settings: S. cerevisiae cln2 rad14 strain, hits give high values
# Outline: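 Yeast carrying cln2 and rad14 alterations (cell cycle control and DNA damage repair) were exposed to compounds. Growth inhibition was measured against vehicle-treated controls.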
# [11] = NCI Yeast Anticancer Drug Screen. Data for the bub3 strain (AID 167); settings: S. cerevisiae bub3 mutant strain, hits give high values
# Outline: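 Readout: yeast growth inhibition, expressed relative to vehicle-only wells. The test organism is a mutant strain from a panel with lesions in DNA repair or checkpoint genes.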
# [12] = NCI Yeast Anticancer Drug Screen. Data for the wt2 strain (AID 169);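 note: 0% = growth of vehicle-treated yeast cultures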; settings: S. cerevisiae wt2 strain growth inhibition, hits give high values
# Outline: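 Yeast cells were exposed to test compounds, and growth inhibition was measured relative to vehicle-treated controls.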
# [13] = NCI Yeast Anticancer Drug Screen. Data for the mlh1 strain (AID 171);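 note: 0% = growth of vehicle-treated control cultures of the same strain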; settings: S. cerevisiae mlh1 strain growth inhibition, hits give high values
# Outline: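 Yeast carrying a defined genetic alteration in DNA damage repair or cell cycle control were exposed to test compounds. Growth inhibition was measured relative to vehicle-treated controls.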
# [14] = NCI Yeast Anticancer Drug Screen. Data for the sgs1 strain (AID 173);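 note: 0% = growth of vehicle-only control cultures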; settings: S. cerevisiae sgs1 mutant, hits give high values
# Outline: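 Yeast mutant strains carrying defined defects in DNA damage repair or cell cycle control were exposed to test compounds. Growth inhibition was scored against vehicle-treated controls.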
# [15] = NCI Yeast Anticancer Drug Screen. Data for the mlh1 rad18 strain (AID 175); settings: S. cerevisiae mlh1 rad18 strain growth inhibition, hits give high values
# Outline: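 Growth inhibition of the yeast strain was measured after compound exposure and expressed relative to vehicle-treated controls. The strain carries defined defects in DNA damage repair.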
# [16] = NCI Yeast Anticancer Drug Screen. Data for the rad18 strain (AID 177); settings: S. cerevisiae rad18 mutant growth inhibition, hits give high values
# Outline: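 Yeast carrying a defined DNA damage repair alteration were exposed to compounds. Growth inhibition was expressed relative to vehicle-treated controls.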
# [17] = at 5.0 µM (retest, dose inferred, filed as 0.5)
# [18] = at 50.0 µM (retest, dose inferred, filed as 5.0)
smiles,measurement,setting,value
OC1(c2ccccc2)C2CC=CC2C1(c1ccccc1)c1ccccc1 (stereo unspecified),growth inhibition,[1]; at 1.2 µM,0%
same,growth inhibition,[1]; at 3.7 µM,-1%
same,growth inhibition,[1]; at 11.0 µM,4%
same,growth inhibition,[1]; at 33.0 µM,34%
same,growth inhibition,[1]; at 100.0 µM,63%
same,growth inhibition,[2]; at 1.2 µM,-4%
same,growth inhibition,[2]; at 3.7 µM,-7%
same,growth inhibition,[2]; at 11.0 µM,-8%
same,growth inhibition,[2]; at 33.0 µM,-7%
same,growth inhibition,[2]; at 100.0 µM,21%
same,growth inhibition,[3]; at 1.2 µM,-7%
same,growth inhibition,[3]; at 3.7 µM,-1%
same,growth inhibition,[3]; at 11.0 µM,2%
same,growth inhibition,[3]; at 33.0 µM,-5%
same,growth inhibition,[3]; at 100.0 µM,-5%
same,growth inhibition,[4]; at 1.2 µM,-4%
same,growth inhibition,[4]; at 3.7 µM,-2%
same,growth inhibition,[4]; at 11.0 µM,-5%
same,growth inhibition,[4]; at 33.0 µM,-4%
same,growth inhibition,[4]; at 100.0 µM,16%
same,growth inhibition,[5]; at 1.2 µM,-2%
same,growth inhibition,[5]; at 3.7 µM,6%
same,growth inhibition,[5]; [17],12%
same,growth inhibition,[5]; at 11.0 µM,12%
same,growth inhibition,[5]; at 33.0 µM,43%
same,growth inhibition,[5]; [18],53%
same,growth inhibition,[5]; at 50.0 µM,12.1%
same,growth inhibition,[5]; at 100.0 µM,62%
same,growth inhibition,[6]; at 1.2 µM,-3%
same,growth inhibition,[6]; at 3.7 µM,-2%
same,growth inhibition,[6]; [17],-6%
same,growth inhibition,[6]; at 11.0 µM,-6%
same,growth inhibition,[6]; at 33.0 µM,18%
same,growth inhibition,[6]; [18],-10%
same,growth inhibition,[6]; at 50.0 µM,-14.2%
same,growth inhibition,[6]; at 100.0 µM,49%
same,growth inhibition,[7]; at 1.2 µM,-3%
same,growth inhibition,[7]; at 3.7 µM,4%
same,growth inhibition,[7]; at 11.0 µM,6%
same,growth inhibition,[7]; at 33.0 µM,0%
same,growth inhibition,[7]; at 100.0 µM,19%
same,growth inhibition,[8]; [17],16%
same,growth inhibition,[8]; [18],70% (active)
same,growth inhibition,[8]; at 50.0 µM,11.1%
same,growth inhibition,[9]; at 1.2 µM,2%
same,growth inhibition,[9]; at 3.7 µM,8%
same,growth inhibition,[9]; at 11.0 µM,2%
same,growth inhibition,[9]; at 33.0 µM,-7%
same,growth inhibition,[9]; at 100.0 µM,10%
same,growth inhibition,[10]; [17],15%
same,growth inhibition,[10]; [18],19%
same,growth inhibition,[10]; at 50.0 µM,-3.15%
same,growth inhibition,[11]; at 1.2 µM,0%
same,growth inhibition,[11]; at 3.7 µM,2%
same,growth inhibition,[11]; [17],-3%
same,growth inhibition,[11]; at 11.0 µM,-9%
same,growth inhibition,[11]; at 33.0 µM,2%
same,growth inhibition,[11]; [18],52%
same,growth inhibition,[11]; at 50.0 µM,10.9%
same,growth inhibition,[11]; at 100.0 µM,27%
same,growth inhibition,[12]; at 1.2 µM,-8%
same,growth inhibition,[12]; at 3.7 µM,-11%
same,growth inhibition,[12]; at 11.0 µM,-8%
same,growth inhibition,[12]; at 33.0 µM,7%
same,growth inhibition,[12]; at 100.0 µM,54%
same,growth inhibition,[13]; at 1.2 µM,-3%
same,growth inhibition,[13]; at 3.7 µM,1%
same,growth inhibition,[13]; at 11.0 µM,7%
same,growth inhibition,[13]; at 33.0 µM,13%
same,growth inhibition,[13]; at 100.0 µM,45%
same,growth inhibition,[14]; at 1.2 µM,-15%
same,growth inhibition,[14]; at 3.7 µM,-2%
same,growth inhibition,[14]; at 11.0 µM,-2%
same,growth inhibition,[14]; at 33.0 µM,54%
same,growth inhibition,[14]; at 100.0 µM,77% (active)
same,growth inhibition,[15]; [17],19%
same,growth inhibition,[15]; [18],76% (active)
same,growth inhibition,[15]; at 50.0 µM,0.45%
O=C(O)/C=C\C(=O)Nc1ccc2c(c1)Cc1cc(Cl)ccc1-2,growth inhibition,[1]; at 1.2 µM,-3%
same,growth inhibition,[1]; at 3.7 µM,-3%
same,growth inhibition,[1]; at 11.0 µM,-3%
same,growth inhibition,[1]; at 33.0 µM,2%
same,growth inhibition,[1]; at 100.0 µM,19%
same,growth inhibition,[2]; at 1.2 µM,-3%
same,growth inhibition,[2]; at 3.7 µM,-3%
same,growth inhibition,[2]; at 11.0 µM,-6%
same,growth inhibition,[2]; at 33.0 µM,-5%
same,growth inhibition,[2]; at 100.0 µM,0%
same,growth inhibition,[3]; at 1.2 µM,-3%
same,growth inhibition,[3]; at 3.7 µM,8%
same,growth inhibition,[3]; at 11.0 µM,14%
same,growth inhibition,[3]; at 33.0 µM,28%
same,growth inhibition,[3]; at 100.0 µM,81% (active)
same,growth inhibition,[4]; at 1.2 µM,-3%
same,growth inhibition,[4]; at 3.7 µM,-5%
same,growth inhibition,[4]; at 11.0 µM,-1%
same,growth inhibition,[4]; at 33.0 µM,-4%
same,growth inhibition,[4]; at 100.0 µM,22%
same,growth inhibition,[5]; at 1.2 µM,-3%
same,growth inhibition,[5]; at 3.7 µM,-4%
same,growth inhibition,[5]; [17],12%
same,growth inhibition,[5]; at 11.0 µM,-2%
same,growth inhibition,[5]; at 33.0 µM,1%
same,growth inhibition,[5]; [18],7%
same,growth inhibition,[5]; at 50.0 µM,-6.3%
same,growth inhibition,[5]; at 100.0 µM,19%
same,growth inhibition,[6]; at 1.2 µM,-4%
same,growth inhibition,[6]; at 3.7 µM,-1%
same,growth inhibition,[6]; [17],-1%
same,growth inhibition,[6]; at 11.0 µM,-2%
same,growth inhibition,[6]; at 33.0 µM,1%
same,growth inhibition,[6]; [18],-4%
same,growth inhibition,[6]; at 50.0 µM,1.65%
same,growth inhibition,[6]; at 100.0 µM,10%
same,growth inhibition,[7]; at 1.2 µM,-3%
same,growth inhibition,[7]; at 3.7 µM,-4%
same,growth inhibition,[7]; at 11.0 µM,-3%
same,growth inhibition,[7]; at 33.0 µM,4%
same,growth inhibition,[7]; at 100.0 µM,29%
same,growth inhibition,[8]; [17],-1%
same,growth inhibition,[8]; [18],33%
same,growth inhibition,[8]; at 50.0 µM,34.1%
same,growth inhibition,[9]; at 1.2 µM,-4%
same,growth inhibition,[9]; at 3.7 µM,-7%
same,growth inhibition,[9]; at 11.0 µM,-11%
same,growth inhibition,[9]; at 33.0 µM,-13%
same,growth inhibition,[9]; at 100.0 µM,-3%
same,growth inhibition,[10]; [17],-5%
same,growth inhibition,[10]; [18],15%
same,growth inhibition,[10]; at 50.0 µM,80.3% (active)
same,growth inhibition,[11]; at 1.2 µM,-4%
same,growth inhibition,[11]; at 3.7 µM,-5%
same,growth inhibition,[11]; [17],-4%
same,growth inhibition,[11]; at 11.0 µM,-7%
same,growth inhibition,[11]; at 33.0 µM,-7%
same,growth inhibition,[11]; [18],-7%
same,growth inhibition,[11]; at 50.0 µM,11.9%
same,growth inhibition,[11]; at 100.0 µM,-1%
same,growth inhibition,[12]; at 1.2 µM,-3%
same,growth inhibition,[12]; at 3.7 µM,-3%
same,growth inhibition,[12]; at 11.0 µM,-5%
same,growth inhibition,[12]; at 33.0 µM,-3%
same,growth inhibition,[12]; at 100.0 µM,11%
same,growth inhibition,[13]; at 1.2 µM,-2%
same,growth inhibition,[13]; at 3.7 µM,-1%
same,growth inhibition,[13]; at 11.0 µM,1%
same,growth inhibition,[13]; at 33.0 µM,4%
same,growth inhibition,[13]; at 100.0 µM,27%
same,growth inhibition,[14]; at 1.2 µM,-2%
same,growth inhibition,[14]; at 3.7 µM,0%
same,growth inhibition,[14]; at 11.0 µM,4%
same,growth inhibition,[14]; at 33.0 µM,10%
same,growth inhibition,[14]; at 100.0 µM,50%
same,growth inhibition,[15]; [17],2%
same,growth inhibition,[15]; [18],59%
same,growth inhibition,[15]; at 50.0 µM,54.1%
same,growth inhibition,[16]; at 1.2 µM,0%
same,growth inhibition,[16]; at 3.7 µM,5%
same,growth inhibition,[16]; at 11.0 µM,18%
same,growth inhibition,[16]; at 33.0 µM,34%
same,growth inhibition,[16]; at 100.0 µM,80% (active)
